# Measurements reported in publication PMC7862700, “An all-to-all approach to the identification of sequence-specific readers for epigenetic DNA modifications on cytosine”.
# How the values were obtained:
# Test in all cases: DAPPL (digital affinity profiling via proximity ligation, sequencing); 10 mM Tris-HCl pH 7.5, 50 mM NaCl, 1 mM DTT, 4% glycerol, room temperature, 30 min; GST-TFs on glutathione beads, 16-mer random dsDNA library, 0.1% formaldehyde crosslink after washing; high values mean tight binding
# [1] = target: T1, FEV (Homo sapiens, UniProt Q99581 1-238); conditions: protein: recombinant; tags: N-terminal GST; dsDNA, one strand shown
# T1 sequence: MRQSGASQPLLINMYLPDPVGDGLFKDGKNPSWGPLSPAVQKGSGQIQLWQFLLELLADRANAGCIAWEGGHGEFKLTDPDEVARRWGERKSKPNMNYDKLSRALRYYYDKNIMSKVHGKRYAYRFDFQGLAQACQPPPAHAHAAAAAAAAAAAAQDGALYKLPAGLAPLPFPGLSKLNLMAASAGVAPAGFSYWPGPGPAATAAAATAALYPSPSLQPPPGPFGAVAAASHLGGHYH
# In short: (§1)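 Beads coated with glutathione captured GST-fused human transcription factors that had been expressed in yeast, and the factors were then given DNA barcodes and pooled with a tag-only sample. The pools were incubated with 200 nmole of a random double-stranded 16-mer DNA library in Tris/NaCl/DTT/glycerol buffer for 30 min at room temperature, washed, crosslinked with 0.1% formaldehyde and proximity-ligated with BsaI/T4 ligase at 37 °C for 1 h. PCR amplification and Illumina NextSeq500 sequencing came last. Binding signal is each hexamer's read frequency for a factor divided by its frequency for the tag-only sample.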
# [2] = target: ETV5 (Homo sapiens, UniProt P41161 1-510); conditions: protein: recombinant; tags: N-terminal GST; dsDNA, one strand shown
# In short: as §1
# [3] = target: HSF1 (Homo sapiens, UniProt Q00613 1-529); conditions: protein: recombinant; tags: N-terminal GST; chain copies: 3; dsDNA, one strand shown
# In short: as §1
# [4] = target: T2, SPIC (Homo sapiens, UniProt Q8N5J4 1-248); conditions: protein: recombinant; tags: N-terminal GST; dsDNA, one strand shown
# T2 sequence: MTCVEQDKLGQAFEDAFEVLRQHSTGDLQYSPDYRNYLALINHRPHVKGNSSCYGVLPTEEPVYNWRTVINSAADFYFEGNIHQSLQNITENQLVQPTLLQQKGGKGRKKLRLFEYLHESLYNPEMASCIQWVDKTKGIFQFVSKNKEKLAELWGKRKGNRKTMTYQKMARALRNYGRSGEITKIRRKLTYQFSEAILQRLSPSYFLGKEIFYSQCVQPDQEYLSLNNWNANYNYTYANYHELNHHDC
# In short: as §1
# [5] = target: ELF4 (Homo sapiens, UniProt Q99607 1-663); conditions: protein: recombinant; tags: N-terminal GST; dsDNA, one strand shown
# In short: as §1
# [6] = target: T3, ELK4 (Homo sapiens, UniProt P28324-2 1-405); conditions: protein: recombinant; tags: N-terminal GST; dsDNA, one strand shown
# T3 sequence: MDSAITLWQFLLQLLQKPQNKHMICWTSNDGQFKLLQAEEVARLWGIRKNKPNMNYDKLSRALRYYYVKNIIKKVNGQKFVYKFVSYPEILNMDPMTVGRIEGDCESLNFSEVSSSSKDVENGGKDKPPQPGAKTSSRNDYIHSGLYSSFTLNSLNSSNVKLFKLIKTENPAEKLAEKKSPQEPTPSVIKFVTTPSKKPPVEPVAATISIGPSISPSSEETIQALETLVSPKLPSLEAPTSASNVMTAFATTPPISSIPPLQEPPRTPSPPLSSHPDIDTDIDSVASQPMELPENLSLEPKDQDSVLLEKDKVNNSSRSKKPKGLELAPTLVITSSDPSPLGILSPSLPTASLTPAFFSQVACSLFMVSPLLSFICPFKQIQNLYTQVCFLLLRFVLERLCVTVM
# In short: as §1
# [7] = target: T4, ETV2 (Homo sapiens, UniProt O00321 1-342); conditions: protein: recombinant; tags: N-terminal GST; dsDNA, one strand shown
# T4 sequence: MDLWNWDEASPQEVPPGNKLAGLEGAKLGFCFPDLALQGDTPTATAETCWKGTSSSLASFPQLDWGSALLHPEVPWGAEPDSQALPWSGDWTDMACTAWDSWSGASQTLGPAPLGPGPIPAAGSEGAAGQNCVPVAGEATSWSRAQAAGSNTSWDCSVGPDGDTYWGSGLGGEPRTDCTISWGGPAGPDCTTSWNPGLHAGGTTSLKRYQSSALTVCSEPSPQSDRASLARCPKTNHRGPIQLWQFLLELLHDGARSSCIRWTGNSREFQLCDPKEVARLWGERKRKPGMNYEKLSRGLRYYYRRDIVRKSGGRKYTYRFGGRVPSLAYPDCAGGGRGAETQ
# In short: as §1
# [8] = target: T5, ELF3 (Homo sapiens, UniProt P78545 1-371); conditions: protein: recombinant; tags: N-terminal GST; dsDNA, one strand shown
# T5 sequence: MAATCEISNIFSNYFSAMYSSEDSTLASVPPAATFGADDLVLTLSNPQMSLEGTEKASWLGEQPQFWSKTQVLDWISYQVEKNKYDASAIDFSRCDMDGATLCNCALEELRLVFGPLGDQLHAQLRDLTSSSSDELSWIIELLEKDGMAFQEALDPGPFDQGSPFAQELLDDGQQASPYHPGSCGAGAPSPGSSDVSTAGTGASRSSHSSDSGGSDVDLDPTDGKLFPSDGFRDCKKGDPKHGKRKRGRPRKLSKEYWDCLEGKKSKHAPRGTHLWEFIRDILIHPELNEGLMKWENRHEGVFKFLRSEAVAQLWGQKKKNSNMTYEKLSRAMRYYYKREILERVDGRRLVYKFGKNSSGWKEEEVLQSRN
# In short: as §1
# [9] = target: CRX (Homo sapiens, UniProt O43186 1-299); conditions: protein: recombinant; tags: N-terminal GST; dsDNA, one strand shown
# In short: as §1
# [10] = target: ETV1 (Homo sapiens, UniProt P50549 1-477); conditions: protein: recombinant; tags: N-terminal GST; dsDNA, one strand shown
# In short: as §1
# [11] = target: T6, ERF (Homo sapiens, UniProt P50548 1-548); conditions: protein: recombinant; tags: N-terminal GST; dsDNA, one strand shown
# T6 sequence: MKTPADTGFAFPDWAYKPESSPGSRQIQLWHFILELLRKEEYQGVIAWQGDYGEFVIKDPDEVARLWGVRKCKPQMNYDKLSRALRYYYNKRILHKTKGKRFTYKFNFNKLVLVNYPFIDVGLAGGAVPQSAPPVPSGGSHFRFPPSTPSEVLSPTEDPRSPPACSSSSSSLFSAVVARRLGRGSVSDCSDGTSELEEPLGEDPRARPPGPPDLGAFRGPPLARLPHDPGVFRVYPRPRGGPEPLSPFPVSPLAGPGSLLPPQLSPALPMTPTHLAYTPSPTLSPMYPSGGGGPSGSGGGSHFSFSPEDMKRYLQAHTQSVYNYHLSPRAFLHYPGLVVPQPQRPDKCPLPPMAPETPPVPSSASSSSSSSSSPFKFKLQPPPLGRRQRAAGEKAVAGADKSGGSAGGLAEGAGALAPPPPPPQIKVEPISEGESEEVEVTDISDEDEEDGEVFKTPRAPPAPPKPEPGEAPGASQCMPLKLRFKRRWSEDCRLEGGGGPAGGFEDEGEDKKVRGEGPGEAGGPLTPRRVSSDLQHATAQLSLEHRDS
# In short: as §1
# [12] = target: T7, ETV3L (Homo sapiens, UniProt Q6ZN32 1-361); conditions: protein: recombinant; tags: N-terminal GST; dsDNA, one strand shown
# T7 sequence: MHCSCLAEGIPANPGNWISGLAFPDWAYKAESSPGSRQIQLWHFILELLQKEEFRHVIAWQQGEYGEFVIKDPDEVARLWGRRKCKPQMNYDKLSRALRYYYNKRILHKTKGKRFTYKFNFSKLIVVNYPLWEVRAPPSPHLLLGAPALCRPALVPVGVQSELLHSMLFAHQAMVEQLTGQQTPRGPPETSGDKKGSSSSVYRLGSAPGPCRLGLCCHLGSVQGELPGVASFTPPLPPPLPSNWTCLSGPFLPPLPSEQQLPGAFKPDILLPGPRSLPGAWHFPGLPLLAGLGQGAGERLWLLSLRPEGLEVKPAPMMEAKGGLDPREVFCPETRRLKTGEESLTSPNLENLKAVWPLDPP
# In short: as §1
# [13] = target: T8, ETS2 (Homo sapiens, UniProt P15036 1-469); conditions: protein: recombinant; tags: N-terminal GST; dsDNA, one strand shown
# T8 sequence: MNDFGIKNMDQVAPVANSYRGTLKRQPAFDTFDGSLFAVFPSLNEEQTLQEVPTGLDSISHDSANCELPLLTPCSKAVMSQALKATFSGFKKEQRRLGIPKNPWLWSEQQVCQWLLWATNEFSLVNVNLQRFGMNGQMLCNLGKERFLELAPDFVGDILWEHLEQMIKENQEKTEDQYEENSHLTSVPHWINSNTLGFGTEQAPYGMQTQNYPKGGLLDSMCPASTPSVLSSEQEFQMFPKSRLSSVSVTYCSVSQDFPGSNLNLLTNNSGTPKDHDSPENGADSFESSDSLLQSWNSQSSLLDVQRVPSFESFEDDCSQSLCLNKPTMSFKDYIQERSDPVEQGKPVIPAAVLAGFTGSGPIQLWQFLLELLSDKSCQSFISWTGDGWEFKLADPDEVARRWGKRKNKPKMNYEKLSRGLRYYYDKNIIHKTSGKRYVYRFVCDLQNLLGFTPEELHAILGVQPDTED
# In short: as §1
# [14] = target: T9, SPDEF (Homo sapiens, UniProt O95238 1-335); conditions: protein: recombinant; tags: N-terminal GST; dsDNA, one strand shown
# T9 sequence: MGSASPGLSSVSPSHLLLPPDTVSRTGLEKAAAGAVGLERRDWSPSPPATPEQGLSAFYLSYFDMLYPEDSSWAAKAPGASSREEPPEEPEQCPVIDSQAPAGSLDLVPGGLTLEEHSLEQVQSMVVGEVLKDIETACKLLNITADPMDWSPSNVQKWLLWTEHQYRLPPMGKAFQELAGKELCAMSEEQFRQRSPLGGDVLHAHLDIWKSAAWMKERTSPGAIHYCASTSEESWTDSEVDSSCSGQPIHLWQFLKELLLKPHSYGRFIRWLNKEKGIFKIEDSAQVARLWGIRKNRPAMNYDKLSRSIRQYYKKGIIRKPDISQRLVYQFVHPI
# In short: as §1
# [15] = target: T10, ETV7 (Homo sapiens, UniProt Q9Y603 1-341); conditions: protein: recombinant; tags: N-terminal GST; dsDNA, one strand shown
# T10 sequence: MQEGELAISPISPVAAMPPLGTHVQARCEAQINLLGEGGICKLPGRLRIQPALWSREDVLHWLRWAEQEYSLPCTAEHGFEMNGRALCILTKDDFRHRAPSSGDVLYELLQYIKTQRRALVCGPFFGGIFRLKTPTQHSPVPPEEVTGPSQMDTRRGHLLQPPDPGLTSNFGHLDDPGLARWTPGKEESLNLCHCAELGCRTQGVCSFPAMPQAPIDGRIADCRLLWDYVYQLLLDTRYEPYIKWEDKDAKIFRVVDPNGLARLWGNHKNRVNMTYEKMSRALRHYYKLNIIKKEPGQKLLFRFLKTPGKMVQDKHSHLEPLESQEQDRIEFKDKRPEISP
# In short: as §1
# [16] = target: T11, ELF5 (Homo sapiens, UniProt Q9UKW6-2 1-255); conditions: protein: recombinant; tags: N-terminal GST; dsDNA, one strand shown
# T11 sequence: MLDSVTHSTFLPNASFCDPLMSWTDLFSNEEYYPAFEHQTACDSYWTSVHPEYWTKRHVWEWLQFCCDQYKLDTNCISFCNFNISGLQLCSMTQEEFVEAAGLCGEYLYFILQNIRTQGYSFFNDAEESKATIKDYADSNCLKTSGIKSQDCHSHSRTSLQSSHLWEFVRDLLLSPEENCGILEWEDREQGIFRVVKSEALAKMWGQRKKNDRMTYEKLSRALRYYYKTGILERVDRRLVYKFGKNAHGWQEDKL
# In short: as §1
# [17] = target: T12, ETV3 (Homo sapiens, UniProt P41162-2 1-143); conditions: protein: recombinant; tags: N-terminal GST; dsDNA, one strand shown
# T12 sequence: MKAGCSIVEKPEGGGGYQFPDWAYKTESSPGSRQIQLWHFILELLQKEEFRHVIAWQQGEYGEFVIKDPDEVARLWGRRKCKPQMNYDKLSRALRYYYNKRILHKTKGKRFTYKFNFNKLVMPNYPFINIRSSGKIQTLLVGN
# In short: as §1
# [18] = target: ETV6 (Homo sapiens, UniProt P41212 1-452); conditions: protein: recombinant; tags: N-terminal GST; dsDNA, one strand shown
# In short: as §1
# Chain of CRX (O43186 whole entry): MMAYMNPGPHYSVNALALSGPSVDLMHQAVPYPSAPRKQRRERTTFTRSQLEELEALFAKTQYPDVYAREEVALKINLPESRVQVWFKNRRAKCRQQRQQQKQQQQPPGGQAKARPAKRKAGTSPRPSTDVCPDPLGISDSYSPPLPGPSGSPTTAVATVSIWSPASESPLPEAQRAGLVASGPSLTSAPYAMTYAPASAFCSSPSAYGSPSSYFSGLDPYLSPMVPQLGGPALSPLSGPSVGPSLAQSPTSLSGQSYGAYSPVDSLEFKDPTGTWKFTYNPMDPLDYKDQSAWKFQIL
# Chain of ELF4 (Q99607 whole entry): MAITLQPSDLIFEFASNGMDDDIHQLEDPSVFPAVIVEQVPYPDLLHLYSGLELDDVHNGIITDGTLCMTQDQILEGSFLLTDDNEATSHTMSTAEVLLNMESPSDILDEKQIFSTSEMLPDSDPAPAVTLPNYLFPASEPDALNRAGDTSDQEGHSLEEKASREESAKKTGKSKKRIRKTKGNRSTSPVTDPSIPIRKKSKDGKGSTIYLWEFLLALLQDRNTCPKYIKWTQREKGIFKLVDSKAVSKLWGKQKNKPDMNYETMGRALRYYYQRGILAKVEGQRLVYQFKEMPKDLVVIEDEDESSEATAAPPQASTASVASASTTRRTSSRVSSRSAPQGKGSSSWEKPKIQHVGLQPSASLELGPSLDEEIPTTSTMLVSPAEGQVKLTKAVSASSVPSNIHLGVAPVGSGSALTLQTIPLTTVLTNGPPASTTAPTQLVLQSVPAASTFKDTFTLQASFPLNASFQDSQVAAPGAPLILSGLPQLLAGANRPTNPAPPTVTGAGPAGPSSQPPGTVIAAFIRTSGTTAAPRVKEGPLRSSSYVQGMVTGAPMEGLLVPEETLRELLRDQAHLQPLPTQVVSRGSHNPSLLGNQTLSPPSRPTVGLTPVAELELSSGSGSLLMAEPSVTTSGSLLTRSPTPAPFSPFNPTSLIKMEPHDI
# Chain of ETV1 (P50549 whole entry): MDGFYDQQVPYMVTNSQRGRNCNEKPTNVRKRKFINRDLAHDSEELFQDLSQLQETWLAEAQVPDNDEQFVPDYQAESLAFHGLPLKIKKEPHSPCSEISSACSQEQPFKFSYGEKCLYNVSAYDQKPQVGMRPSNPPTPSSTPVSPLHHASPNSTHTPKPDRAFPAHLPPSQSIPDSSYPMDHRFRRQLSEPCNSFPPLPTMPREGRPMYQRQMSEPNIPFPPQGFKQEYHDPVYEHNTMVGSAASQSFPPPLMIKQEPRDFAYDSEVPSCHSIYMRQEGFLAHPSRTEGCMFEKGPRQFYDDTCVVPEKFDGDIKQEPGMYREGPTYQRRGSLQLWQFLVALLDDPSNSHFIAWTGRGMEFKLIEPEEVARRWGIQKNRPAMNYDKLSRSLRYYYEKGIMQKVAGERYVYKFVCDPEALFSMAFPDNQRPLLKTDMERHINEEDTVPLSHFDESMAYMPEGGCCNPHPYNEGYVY
# Chain of ETV5 (P41161 whole entry): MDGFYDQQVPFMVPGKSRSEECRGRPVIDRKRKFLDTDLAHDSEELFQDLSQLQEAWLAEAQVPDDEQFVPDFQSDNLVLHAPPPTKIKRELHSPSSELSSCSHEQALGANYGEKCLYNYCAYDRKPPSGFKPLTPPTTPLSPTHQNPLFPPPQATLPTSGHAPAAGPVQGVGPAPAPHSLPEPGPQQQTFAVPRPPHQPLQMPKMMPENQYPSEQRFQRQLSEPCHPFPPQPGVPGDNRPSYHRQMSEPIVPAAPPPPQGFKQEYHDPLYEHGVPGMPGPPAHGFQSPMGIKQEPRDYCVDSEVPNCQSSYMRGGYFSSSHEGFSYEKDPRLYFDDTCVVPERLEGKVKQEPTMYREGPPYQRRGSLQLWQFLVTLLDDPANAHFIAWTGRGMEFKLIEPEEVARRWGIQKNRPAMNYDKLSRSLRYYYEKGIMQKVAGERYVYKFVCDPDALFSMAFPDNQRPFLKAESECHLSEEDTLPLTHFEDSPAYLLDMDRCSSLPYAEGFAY
# Chain of ETV6 (P41212 whole entry): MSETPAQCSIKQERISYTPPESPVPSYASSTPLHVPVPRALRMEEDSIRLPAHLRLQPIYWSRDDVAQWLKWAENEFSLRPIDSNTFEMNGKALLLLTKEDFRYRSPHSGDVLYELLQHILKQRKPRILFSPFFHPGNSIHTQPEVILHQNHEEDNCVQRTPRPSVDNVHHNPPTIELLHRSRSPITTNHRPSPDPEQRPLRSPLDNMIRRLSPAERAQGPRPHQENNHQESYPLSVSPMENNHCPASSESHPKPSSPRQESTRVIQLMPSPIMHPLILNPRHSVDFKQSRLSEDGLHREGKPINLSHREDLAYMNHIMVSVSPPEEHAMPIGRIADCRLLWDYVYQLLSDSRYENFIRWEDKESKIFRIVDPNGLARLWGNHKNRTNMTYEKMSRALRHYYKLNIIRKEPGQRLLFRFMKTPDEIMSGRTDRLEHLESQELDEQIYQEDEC
# Chain of HSF1 (Q00613 whole entry): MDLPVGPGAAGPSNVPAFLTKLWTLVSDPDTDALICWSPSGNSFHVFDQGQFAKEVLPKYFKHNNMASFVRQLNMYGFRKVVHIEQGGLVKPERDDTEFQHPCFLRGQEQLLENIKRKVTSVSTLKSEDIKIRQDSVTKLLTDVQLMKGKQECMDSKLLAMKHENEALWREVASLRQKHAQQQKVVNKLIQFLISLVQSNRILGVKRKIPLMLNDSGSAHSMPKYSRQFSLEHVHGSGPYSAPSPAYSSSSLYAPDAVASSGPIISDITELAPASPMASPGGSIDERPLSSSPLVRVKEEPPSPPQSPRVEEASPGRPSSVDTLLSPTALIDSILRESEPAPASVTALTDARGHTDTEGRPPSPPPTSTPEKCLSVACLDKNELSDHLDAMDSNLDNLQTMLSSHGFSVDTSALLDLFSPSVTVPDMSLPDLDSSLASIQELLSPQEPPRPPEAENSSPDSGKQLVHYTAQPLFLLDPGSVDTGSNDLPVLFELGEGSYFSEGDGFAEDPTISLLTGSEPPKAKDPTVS
sequence,measurement,setting,value
AAGATT,binding signal,[1],"1.06 fold enrichment (6-mer frequency, TF over GST control)"
same,binding signal,[2],"1.25 fold enrichment (6-mer frequency, TF over GST control)"
same,binding signal,[3],"2.11 fold enrichment (6-mer frequency, TF over GST control)"
same,binding signal,[4],"1.12 fold enrichment (6-mer frequency, TF over GST control)"
same,binding signal,[5],"1.22 fold enrichment (6-mer frequency, TF over GST control)"
same,binding signal,[6],"1.35 fold enrichment (6-mer frequency, TF over GST control)"
same,binding signal,[7],"1.16 fold enrichment (6-mer frequency, TF over GST control)"
same,binding signal,[8],"1.08 fold enrichment (6-mer frequency, TF over GST control)"
same,binding signal,[9],"2.4 fold enrichment (6-mer frequency, TF over GST control)"
same,binding signal,[10],"1.18 fold enrichment (6-mer frequency, TF over GST control)"
same,binding signal,[11],"1.1 fold enrichment (6-mer frequency, TF over GST control)"
same,binding signal,[12],"1.18 fold enrichment (6-mer frequency, TF over GST control)"
same,binding signal,[13],"1.18 fold enrichment (6-mer frequency, TF over GST control)"
same,binding signal,[14],"1.16 fold enrichment (6-mer frequency, TF over GST control)"
same,binding signal,[15],"1.16 fold enrichment (6-mer frequency, TF over GST control)"
same,binding signal,[16],"1.14 fold enrichment (6-mer frequency, TF over GST control)"
same,binding signal,[17],"1.14 fold enrichment (6-mer frequency, TF over GST control)"
same,binding signal,[18],"1.19 fold enrichment (6-mer frequency, TF over GST control)"
